Measured values taken from PubChem BioAssay (Tox21).
Values joined by “and” are separate entries in the source; they are usually repeats but may differ in a detail not shown here. Equal values may be shown once. Inconclusive results are not listed. Active and inactive are the calls of the source. Unless noted, calls come from the whole dose curve; as a rule, active = well fitted curve in the direction sought with a large enough effect in the repeat runs; inconclusive = weak or mixed curves; inactive = no such curve, though single readings can be large; an effect the other way counts as inactive or inconclusive.

Assays:
[1] = qHTS assay to identify small molecule antagonists of the estrogen related receptor (ERR) signaling pathway from Tox21 library - cell viability counter screen (AID 1224834); note: nearly all actives have a fitted effect of over 30% in size
In short: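 Seeded ERR cells were rested 6 h at 37 C/5% CO2 before compounds, positive and negative controls or DMSO were added. Incubation continued for 17.5 h, and viability was then quantified by CellTiter-Fluor fluorescence.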

[2] = biological target: Luciferin 4-monooxygenase (Photinus pyralis) (UniProt P08659); assay: qHTS assay to identify small molecule inhibitors of firefly luciferase (AID 1224835); note: nearly all actives have a fitted effect of over 25% in size
In short: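 Biochemical qHTS: compounds run as interplate titrations against purified firefly enzyme, with D-luciferin and ATP each at its KM concentration. Light output recorded by CCD imaging.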

[3] = qHTS assay to identify small molecule agonists of the constitutive androstane receptor (CAR) signaling pathway - cell viability counter screen (AID 1224836); note: nearly all actives have a fitted effect of over 45% in size
In short: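 HepG2-CYP2B6-hCAR, 2500 cells/well, 4 h pre-incubation; cpd 15 conc + PK11195 0.75 uM final; 23 h, 37 C/5% CO2; CellTiter-Fluor, fluorescence.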

[4] = qHTS assay to identify small molecule antagonists of the constitutive androstane receptor (CAR) signaling pathway - cell viability counter screen (AID 1224837); note: nearly all actives have a fitted effect of over 45% in size
In short: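 To flag cytotoxic false antagonists, HepG2 hCAR/CYP2B6-2.2kb cells were treated 23 hr with 15-concentration compound series and 50 nM CITCO at 37 C/5% CO2; CellTiter-Fluor fluorescence was the measured end point.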

[5] = biological target: Nuclear receptor subfamily 1 group I member 3 (Homo sapiens) (UniProt Q14994); assay: qHTS assay to identify small molecule antagonists of the constitutive androstane receptor (CAR) signaling pathway (AID 1224838);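 note: HepG2 cells stably expressing hCAR with CYP2B6 luciferase reporter stimulated by CITCO; nearly all actives have a fitted effect of over 40% in size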
In short: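 Human hepatoma HepG2 cells expressing hCAR and a CYP2B6 promoter (2.2 kb) luciferase construct; compound titration (15 points) with 50 nM CITCO final, 24 h at 37 C/5% CO2; luminescence via ONE-Glo after 30 min at room temperature.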

[6] = biological target: Nuclear receptor subfamily 1 group I member 3 (Homo sapiens) (UniProt Q14994); assay: qHTS assay to identify small molecule agonists of the constitutive androstane receptor (CAR) signaling pathway (AID 1224839); note: nearly all actives have a fitted effect of over 15% in size; note: potency is the fitted concentration of half-maximal effect;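 for activation: HepG2 cells stably carrying human CAR and a CYP2B6 luciferase reporter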
In short: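 HepG2-CYP2B6-hCAR cells, 2500/well, 4 h pre-incubation; compounds 15 conc.; PK11195 0.75 uM final; 24 h, 37 C/5% CO2; ONE-Glo luciferase read.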

[7] = qHTS assay to identify small molecule antagonists of the estrogen related receptor signaling pathway with the pleiotropic PPARgamma coactivator (PGC) from Tox21 10K library - cell viability counter screen (AID 1224840; active = well fitted cell-killing curve with a large enough effect in the repeat runs, not every such curve was filed as active; note: nearly all actives have a fitted effect of over 40% in size)
In short: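 Seeded PGC/ERR cells (2,000/well, 6 h, 37 C/5% CO2) get compound by pin tool; 17.5 h incubation at 37 C; CellTiter-Fluor added, 30 min, fluorescence measured.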

[8] = qHTS assay to identify small molecule antagonists of the estrogen related receptor signaling pathway with the pleiotropic PPARgamma coactivator (PGC) from Tox21 10K library (AID 1224841; call rule not given here; note: actives are mostly falling curves and most rising ones were filed inactive; nearly all actives have a fitted effect of over 50% in size)
In short: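 Test chemicals dissolved in DMSO were applied to pre-incubated (6 h) PGC/ERR cells at 2,000 cells/well for an 18 h, 37 C treatment; reporter luminescence was then read using One-Glo.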

[9] = qHTS assay to identify small molecule agonists of the estrogen related receptor signaling pathway with the pleiotropic PPARgamma coactivator (PGC) from Tox21 10K library (AID 1224842); note: nearly all actives have a fitted effect of over 15% in size
In short: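 PGC/ERR reporter cell line, 2,000 cells per well, incubated 6 h at 37 C before 23 nL compound in DMSO was added. After 18 h at 37 C, One-Glo luminescence read following 30 min at room temperature.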

[10] = biological target: Thyrotropin receptor (Homo sapiens) (UniProt P16473); assay: qHTS assay to identify small molecule agonists of the thyroid stimulating hormone receptor (TSHR) signaling pathway (AID 1224843; calls by dose curve; note: nearly all actives have a fitted effect of over 45% in size)
In short: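 HEK293/TSHR, 800 cells/well; cpd 30 min RT; add cAMP-d2 + anti-cAMP-cryptate, 1 h RT; fluorescence read on plate reader. 15-pt titration, n=3.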

[11] = qHTS assay to identify small molecule agonists of the hypoxia (HIF-1) signaling pathway - cell viability counter screen (AID 1224844; calls by dose curve; note: nearly all actives have a fitted effect of over 50% in size)
In short: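 HRE-bla ME-180; 0.5% dFBS; cpd 17 h, 37C, 5% CO2; CellTiter-Glo lum., 30 min RT, post-FRET read, same wells.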

[12] = qHTS assay to identify small molecule agonists of H2AX (AID 1224845; active = well fitted activation curve with a large enough effect in the signal ratio in the repeat runs, not every such curve was filed as active; the % refers to the signal ratio)
In short: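 Wild-type CHO-K1 cells, plated overnight, exposed 3hr at 37C to 15 concentrations (0.76% DMSO final). Lysed, then HTRF anti-pH2AX (S139) cryptate and anti-H2AX-d2 antibodies, 24 hr room temperature; 665/620 nm emission read.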

[13] = qHTS assay to identify small molecule agonists of H2AX - cell viability counter screen (AID 1224847; calls by dose curve; note: top concentration of the series differs between compounds; nearly all actives have a fitted effect of over 30% in size)
In short: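 Cells plated first: CHO-K1, 1000 per well in 10% FBS medium, incubated overnight at 37C. Then 15-point compound titration added (final DMSO 0.76%) for 3 hr. Finally CellTiter-Glo added and luminescence read.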

[14] = qHTS assay to identify small molecule antagonists of the estrogen related receptor (ERR) signaling pathway from Tox21 library (AID 1224848); note: nearly all actives have a fitted effect of over 50% in size; note: potency is the fitted concentration of half-maximal effect
In short: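 Compounds dissolved in DMSO are pin-transferred onto ERR reporter cells (2,000 per well) that have settled for 6 h at 37 C. Plates then incubate 18 h at 37 C before ONE-Glo luciferase reagent and a luminescence read 30 min later.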

[15] = qHTS assay to identify small molecule agonists of the estrogen related receptor (ERR) signaling pathway from Tox21 library (AID 1224849; calls by dose curve; note: nearly all actives have a fitted effect of over 15% in size); conditions: ERR reporter cell line, ONE-Glo luciferase, 18 h
In short: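 Tox21 compounds tested for ERR agonism in an NTP reporter cell line: 18 h treatment at 37 C, then ONE-Glo luminescence.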

[16] = qHTS RealTime-Glo MT Cell Viability Assay in HepG2 cells - 24 hour (AID 1224867); note: nearly all actives have a fitted effect of over 50% in size
In short: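 HepG2 cells (600/well) were dispensed with RealTime-Glo reagents, incubated 5 h at 37 °C, then treated with compounds in DMSO for up to 40 h. Nonlytic NanoLuc luminescence reflecting viable cells was read at each stated time point.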

[17] = A CellTox Green Cytotoxicity Assay to monitor cytotoxicity in HEK293 cells - 0 hour (AID 1224869); note: nearly all actives have a fitted effect of over 50% in size
In short: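 Tox21 screen in HEK293: membrane-impermeant cyanine dye fluoresces on binding dead-cell DNA; compound pinned 5 h post-seeding, plates held at 37 C, signal read repeatedly through 40 h.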

[18] = qHTS assay to identify small molecule agonists of the hypoxia (HIF-1) signaling pathway (AID 1224846; active = well fitted activation curve with a large enough effect in the signal ratio in the repeat runs, not every such curve was filed as active; the % refers to the signal ratio)
In short: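 Reporter induction in HRE-bla ME-180 cells is taken as agonism: cells sit 5 hrs after plating, receive compounds or DMSO only, incubate 17 hrs at 37C under 5% CO2, and are loaded with CCF4-AM for beta-lactamase FRET measurement.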

[19] = qHTS RealTime-Glo MT Cell Viability Assay in HEK293 cells - 32 hour (AID 1224868)
In short: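 HEK293 cells seeded with NanoLuc/prosubstrate reagent, rested 5 h at 37 C, then dosed and kept at 37 C up to 40 h. Nonlytic real-time luminescence from viable cells read at 0, 8, 16, 24, 32 and 40 h.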
% is set by controls: 0 for no effect and ±100 for the full control effect.

Chain of Thyrotropin receptor (Homo sapiens) (P16473 whole entry, looked up): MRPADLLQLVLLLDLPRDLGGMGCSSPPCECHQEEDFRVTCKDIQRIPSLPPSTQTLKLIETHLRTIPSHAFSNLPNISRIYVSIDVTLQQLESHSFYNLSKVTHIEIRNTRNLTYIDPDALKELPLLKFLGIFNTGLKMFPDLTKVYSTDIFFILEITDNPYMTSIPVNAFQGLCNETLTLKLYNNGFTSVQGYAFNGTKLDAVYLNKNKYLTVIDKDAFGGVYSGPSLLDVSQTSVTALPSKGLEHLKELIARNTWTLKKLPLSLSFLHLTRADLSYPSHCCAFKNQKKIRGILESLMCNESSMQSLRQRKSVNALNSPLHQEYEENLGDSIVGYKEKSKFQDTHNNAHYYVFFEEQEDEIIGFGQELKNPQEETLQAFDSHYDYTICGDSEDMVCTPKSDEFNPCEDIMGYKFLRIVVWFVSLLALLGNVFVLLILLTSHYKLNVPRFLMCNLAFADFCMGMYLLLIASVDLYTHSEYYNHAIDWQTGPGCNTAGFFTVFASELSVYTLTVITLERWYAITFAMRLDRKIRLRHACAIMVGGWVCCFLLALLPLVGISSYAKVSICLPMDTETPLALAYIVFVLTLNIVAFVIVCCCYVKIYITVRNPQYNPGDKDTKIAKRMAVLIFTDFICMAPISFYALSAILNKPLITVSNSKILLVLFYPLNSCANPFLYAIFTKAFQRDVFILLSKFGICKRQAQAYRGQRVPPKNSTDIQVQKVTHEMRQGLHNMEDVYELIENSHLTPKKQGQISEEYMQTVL
Chain of Luciferin 4-monooxygenase (Photinus pyralis) (P08659 whole entry, looked up): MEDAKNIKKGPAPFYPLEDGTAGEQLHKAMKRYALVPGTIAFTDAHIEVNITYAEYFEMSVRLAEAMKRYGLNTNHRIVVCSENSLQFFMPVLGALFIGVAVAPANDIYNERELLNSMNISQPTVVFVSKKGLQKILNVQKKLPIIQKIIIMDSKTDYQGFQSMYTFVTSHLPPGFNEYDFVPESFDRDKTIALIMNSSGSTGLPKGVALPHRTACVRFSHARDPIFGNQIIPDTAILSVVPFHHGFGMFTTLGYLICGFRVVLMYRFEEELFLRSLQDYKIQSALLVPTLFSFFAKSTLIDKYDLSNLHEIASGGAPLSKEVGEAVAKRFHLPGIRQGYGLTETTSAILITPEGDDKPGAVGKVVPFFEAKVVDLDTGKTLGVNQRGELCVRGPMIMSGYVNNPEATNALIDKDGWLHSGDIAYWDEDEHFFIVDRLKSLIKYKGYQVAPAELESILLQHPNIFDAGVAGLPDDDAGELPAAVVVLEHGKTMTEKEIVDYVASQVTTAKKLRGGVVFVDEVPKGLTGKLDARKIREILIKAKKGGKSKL
Chain of Nuclear receptor subfamily 1 group I member 3 (Homo sapiens) (Q14994 whole entry, looked up): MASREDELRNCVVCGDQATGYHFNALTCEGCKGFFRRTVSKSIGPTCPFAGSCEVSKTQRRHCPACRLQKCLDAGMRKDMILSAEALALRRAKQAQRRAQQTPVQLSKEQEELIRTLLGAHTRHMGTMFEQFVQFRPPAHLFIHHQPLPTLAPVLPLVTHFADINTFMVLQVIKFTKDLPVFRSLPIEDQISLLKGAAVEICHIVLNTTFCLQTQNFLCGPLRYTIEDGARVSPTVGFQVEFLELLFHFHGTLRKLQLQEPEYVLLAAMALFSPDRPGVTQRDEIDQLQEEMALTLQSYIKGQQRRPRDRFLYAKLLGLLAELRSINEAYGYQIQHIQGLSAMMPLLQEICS

CC(CCC(=O)O)(c1ccc(O)cc1)c1ccc(O)cc1
inactive: Potency [1] | Potency [2] | Potency [3] | Potency [4] | Potency [5] | Potency [6] | Potency [7] | Potency [8] | Potency [9] | Potency [10] | Potency [11] | outcome [12] | Potency [13] | Potency [14] | activity change, positive = activation ([15]; at 92.4 µM (top of the series)) 1.54% and 1.03% | Potency [16] | Potency [17]

CC(C)OB(OC(C)C)OC(C)C
inactive: Potency [1] | Potency [2] | Potency [3] | Potency [4] | Potency [5] | Potency [6] | Potency [7] | Potency [8] | Potency [9] | Potency [11] | outcome [12] | Potency [18] | Potency [13] | Potency [14] | activity change, positive = activation ([15]; at 92.4 µM (top of the series)) -0.608% and 0.13% | Potency [16] | Potency [19] | Potency [17]

O=C(O)c1ccccc1Nc1cccc(C(F)(F)F)c1
inactive: Potency [1] | Potency [2] | Potency [3] | Potency [4] | Potency [5] | Potency [6] | Potency [7] | Potency [10] | Potency [11] | outcome [12] | Potency [13] | Potency [16] | Potency [19] | Potency [17]

O=CCc1ccccc1
inactive: Potency [1] | Potency [2] | Potency [3] | Potency [4] | Potency [5] | Potency [6] | Potency [7] | Potency [11] | outcome [12] | Potency [18] | Potency [13] | Potency [16] | Potency [17]

CCOC(=O)C(C#N)=C(c1ccccc1)c1ccccc1
active: Potency [6] 3.86 µM and 3.76 µM | Potency [14] 48.6 µM
inactive: Potency [1] | Potency [2] | Potency [3] | Potency [4] | Potency [5] | Potency [7] | Potency [8] | Potency [9] | Potency [10] | Potency [11] | outcome [12] | Potency [18] | Potency [13] | activity change, positive = activation ([15]; at 42.5 µM (top of the series)) -21.7% | activity change, positive = activation ([15]; at 92.4 µM (top of the series)) -34.2% | Potency [16] | Potency [19] | Potency [17]

Cc1cccc(N(C)C(=S)Oc2ccc3ccccc3c2)c1
inactive: Potency [1] | Potency [2] | Potency [3] | Potency [4] | Potency [5] | Potency [7] | Potency [10] | Potency [11] | outcome [12] | Potency [16] | Potency [17]
active: Potency [6] 27.3 µM and 26.6 µM

CCCCC(CC)COP(=O)(OCC(CC)CCCC)OCC(CC)CCCC (centres undefined)
inactive: Potency [1] | Potency [2] | Potency [3] | Potency [4] | Potency [5] | Potency [6] | Potency [7] | Potency [10] | Potency [11] | outcome [12] | Potency [18] | Potency [13] | Potency [16] | Potency [19] | Potency [17]
